This is an account of results in the supplement of paper PMC9262897, “Low-cost anti-mycobacterial drug discovery using engineered E. coli” (Nature Communications, 2022).

In the assay the test system is E. coli TESEC Mtb Alr. Put plainly: growth (OD600 after 10 h); higher = more growth (less inhibition). The note with it: compound 0.1 mM. As for the experimental part:
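TESEC Mtb Alr E. coli, or the Alr+ wild-type control, in 384-well plates with Prestwick library compounds at 0.1 mM and 1% DMSO, across arabinose induction levels of 1E3 to 1E7 nM. Growth is read as OD600 after 10 h at 37 °C in triplicate biological replicates.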

[1] abbreviates: arabinose 1000 nM, raw OD600 reference: median of DMSO wells 0.294, cell-free background 0.041.
The mark [2] stands for this setting: arabinose 10000 nM, raw OD600 reference: median of DMSO wells 0.264, cell-free background 0.041.
[3] abbreviates: arabinose 100000 nM, raw OD600 reference: median of DMSO wells 0.201, cell-free background 0.041.
Where [4] appears, read: arabinose 1000000 nM, raw OD600 reference: median of DMSO wells 0.193, cell-free background 0.041.
Setting [5] is: arabinose 10000000 nM, raw OD600 reference: median of DMSO wells 0.146, cell-free background 0.041.

Counter-ions that a name gives are not always drawn. ± gives the standard deviation of the averaged measurements.

Regarding `CC(=O)OC[C@H]1O[C@@H]([S-])[C@H](OC(C)=O)[C@@H](OC(C)=O)[C@@H]1OC(C)=O.CCP(CC)CC.[Au+]` [Auranofin], the growth reads like this: under setting [1], 0.04847 ± 0.00021; under setting [2], 0.0451 ± 0.00026; under setting [3], 0.0634 ± 0.012; under setting [4], 0.0436 ± 0.00056; under setting [5], 0.0467 ± 0.00053.

Take `Cc1onc(-c2c(Cl)cccc2Cl)c1C(=O)N[C@@H]1C(=O)N2[C@@H]1SC(C)(C)[C@@H]2C(=O)O` [Dicloxacillin sodium salt hydrate]: the growth runs as follows: under setting [1], 0.226 ± 0.11; under setting [2], 0.261 ± 0.0043; under setting [3], 0.196 ± 0.02; under setting [4], 0.185 ± 0.007; under setting [5], 0.149 ± 0.0044.

As for `CN(c1nccc(=O)[nH]1)C1CCN(c2nc3ccccc3n2Cc2ccc(F)cc2)CC1` [Mizolastine], the growth was determined as 0.221 ± 0.011 under setting [1]; 0.172 ± 0.0085 under setting [2]; 0.215 ± 0.01 under setting [3]; 0.0813 ± 0.0018 under setting [4]; 0.1409 ± 0.0014 under setting [5].

`COC(=O)C1=C(C#N)NC(C)=C(C(=O)OC(C)C)C1c1cccc([N+](=O)[O-])c1` (stereo not given) [Nilvadipine]: the growth was found to be 0.203 ± 0.014 under setting [1]; 0.2569 ± 0.001 under setting [2]; 0.164 ± 0.014 under setting [3]; 0.0883 ± 0.002 under setting [4]; 0.149 ± 0.033 under setting [5].

Take `CCn1cc(C(=O)O)c(=O)c2cnc(N3CCNCC3)nc21` [Pipemidic acid]: the growth stood at 0.0801 ± 0.033 under setting [1]; 0.063 ± 0.0022 under setting [2]; 0.117 ± 0.0072 under setting [3]; 0.0845 ± 0.028 under setting [4]; 0.147 ± 0.0057 under setting [5].

For the compound `C#Cc1cccc(Nc2ncnc3cc(OCCOC)c(OCCOC)cc23)c1` [Erlotinib], the growth reads like this: under setting [1], 0.256 ± 0.01; under setting [2], 0.236 ± 0.0081; under setting [3], 0.202 ± 0.0068; under setting [4], 0.146 ± 0.0076; under setting [5], 0.185 ± 0.01.

In the case of `O=C(O)c1cc(-c2ccc(F)cc2F)ccc1O` [Diflunisal], the growth by setting is: under setting [1], 0.151 ± 0.018; under setting [2], 0.105 ± 0.0038; under setting [3], 0.119 ± 0.003; under setting [4], 0.086 ± 0.0022; under setting [5], 0.112 ± 0.0029.

Turning to `O=C(NCCO[N+](=O)[O-])c1cccnc1` [Nicorandil], the growth turned out to be 0.3 ± 0.021 under setting [1]; 0.286 ± 0.0046 under setting [2]; 0.208 ± 0.025 under setting [3]; 0.213 ± 0.0045 under setting [4]; 0.153 ± 0.0067 under setting [5].
